Shown are actives, neighbours in structure and some others; about 18% of the full set was active somewhere.
LDHA inh = blocks human lactate dehydrogenase A | P00338 | purified LDHA, NADH/diaphorase-resazurin fluorescence; stronger effect = lower value | activity change, % (values are at about 110 or 230 µM) | 480,000 compounds, 0.15% hits; in the data active = activity change below about -30%; inconclusive = mostly about -25% to -30%
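Human LDH5 (2 nM) was incubated with 0.06 mM NADH and 0.2 mM pyruvate for 5 min at room temperature in Tris pH 7.4. Remaining NADH was coupled through diaphorase/resazurin, and resorufin fluorescence was read at 0 and 20 min.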
DT40 TDP1 no CPT = qHTS for Inhibitors of human tyrosyl-DNA phosphodiesterase 1 (TDP1): qHTS in cells in absence of CPT; Potency, µM (doses to about 46.2 µM), most hits filed as inhibitors; 420,000 compounds, 15% hits; AID 686978, 2013; DT40 Tdp1-/- hTDP1 cells, no CPT, ATP luminescence, 48 h; note: nearly all actives have a fitted effect of over 55% in size
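Growth of hTDP1-complemented DT40 Tdp1-knockout cells is measured by ATP luminescence after at least 48 hr compound exposure at 37 °C, with DMSO substituting for the 20 nM CPT used in the parallel screen.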
VP16 counter = counter-screen for ROR gamma inhibitors: Gal4-VP16 reporter | Drosophila S2 Gal4-VP16 UAS-luciferase, luminescence, 20 h | 310,000 compounds, 3.5% hits | Potency, µM (highest dose often 53.6 µM), actives largely listed as inhibitors;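 note: Gal4-VP16 expression switched on by copper sulfate through the metallothionein promoter; nearly all actives have a fitted effect of over 50% in size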
IL-1B inflam inh = inflammasome signaling inhibition, IL-1 beta readout; activity change, % at 57.5 µM; AID 743279; 360,000 compounds, 4.7% hits; THP-1 LPS/ATP IL-1B secretion, AlphaLISA, 16 h; stronger effect = lower value; in the data active = activity change below about -50%; inconclusive = mostly about -30% to -49%
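THP-1 cells pretreated 1 hr with compounds (up to 57.5 uM final), then stimulated with LPS (250 ng/mL final) plus ATP (1.25 mM final); secreted IL-1B measured by AlphaLISA after 16 hr, decreased signal indicating inhibition.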
RORg inh = ROR gamma (mouse) transcription inhibition; 310,000 compounds, 5.4% hits; P51450; Potency, µM (doses to about 53.6 µM), usual class: inhibitors; Drosophila S2 Gal4-RORgamma UAS-luciferase reporter, 20 h; note: nearly all actives have a fitted effect of over 60% in size
Target sequence (P51450 whole entry, looked up, the tested form may be a part): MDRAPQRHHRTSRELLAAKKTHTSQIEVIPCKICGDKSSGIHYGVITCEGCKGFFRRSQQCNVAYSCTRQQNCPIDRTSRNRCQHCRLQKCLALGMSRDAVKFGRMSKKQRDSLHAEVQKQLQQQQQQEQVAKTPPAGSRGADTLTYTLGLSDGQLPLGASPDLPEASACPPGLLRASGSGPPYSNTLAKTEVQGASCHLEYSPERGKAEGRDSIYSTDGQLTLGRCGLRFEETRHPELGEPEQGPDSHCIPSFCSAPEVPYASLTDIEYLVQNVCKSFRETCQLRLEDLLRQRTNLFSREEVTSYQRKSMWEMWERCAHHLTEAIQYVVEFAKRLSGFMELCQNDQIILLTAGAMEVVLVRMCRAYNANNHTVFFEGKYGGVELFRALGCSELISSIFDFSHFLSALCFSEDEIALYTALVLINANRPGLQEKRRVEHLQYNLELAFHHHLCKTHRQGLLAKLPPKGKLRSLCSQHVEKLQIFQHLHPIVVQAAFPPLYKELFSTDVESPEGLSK
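Compounds are pin-transferred onto Drosophila Schneider cells expressing a copper-inducible Gal4–ROR gamma transactivation domain fusion. After 1 hr, copper sulfate is added to 700 uM final; luciferase is read 20 hr later.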
DT40 TDP1 CPT = DT40-hTDP1 cell growth loss with CPT | chicken DT40 Tdp1-/-;hTDP1 cells + 20 nM CPT, ATP luminescence, 48 h | Potency, µM (series often up to 46.2 µM), actives largely listed as inhibitors | 420,000 compounds, 12% hits; note: nearly all actives have a fitted effect of over 55% in size
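Chicken DT40 Tdp1-/- cells complemented with human TDP1, 400 cells/well, exposed to compounds plus 20 nM camptothecin for at least 48 h at 37 C; viability read as ATP content by CellTiter-Glo luminescence.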
A number is an active result; – = inactive; ? = inconclusive; · = no result shown; [ ] = remark or other dose. Unless noted, calls come from the whole dose curve; as a rule, active = well fitted curve in the direction sought with a large enough effect; inconclusive = small, poorly fitted or top-dose-only effect, or another doubt; inactive = no such curve, though single readings can be large; an effect the other way counts as inactive or inconclusive.

SMILES | LDHA inh | DT40 TDP1 no CPT | VP16 counter | IL-1B inflam inh | RORg inh | DT40 TDP1 CPT
CC(Oc1ccc(F)cc1)C(=O)Nc1cc(S(=O)(=O)N2CCOCC2)ccc1N1CCCCC1 (stereo not drawn) | – | 16µM | · | – | · | ?
O=C(Nc1nc(-c2ccc(Br)cc2)ns1)c1ccc(F)cc1 | – | 18.4µM | · | · | · | ?
O=C(CSc1nc2c(sc3ccccc32)c(=O)n1CCCN1CCCC1)NCc1ccccc1 | – | ? | – | -100 | – | –
CCC(C)NC(=O)c1snnc1-c1ccc(OC)cc1 (stereo not drawn) | – | · | · | · | · | ·
CC(C)Oc1ccc(C(=O)NC(=S)Nc2ccc(CN3CCOCC3)cc2)cc1 | – | 18µM | 13µM | – | 7.1µM | ?
O=C(CSc1nnc2ccc(-c3cccs3)nn12)N1CCOCC1 | – | · | · | · | · | ·
O=C(CNC(=O)c1ccc2c(c1)OCCO2)N/N=C/c1ccc(O)cc1O | – | 18.4µM | – | – | – | ?
COc1ccc(NS(=O)(=O)c2ccc(N/N=C(\C)c3ccncc3)c([N+](=O)[O-])c2)cc1 | – | 7.3µM | – | – | – | 12µM
COc1ccc(CN2C(=O)C(CC(=O)NCCCCc3ccccc3)CC(C(=O)N(C)C)=C2C)cc1 (stereo not drawn) | – | 18µM | · | – | · | ?
C[C@]12c3[nH]c4ccc(Cl)cc4c3CCN1C(=O)[C@@H](CC(=O)NCCc1ccccn1)C[C@@H]2C(=O)N1CCOCC1 | – | – | · | – | · | ?
COc1ccc(C(C)(O)c2nc(-c3ccc(N(C)C)cc3)cs2)cc1 (stereo not drawn) | – | 16µM | · | – | · | 18µM
Cc1cc(-n2c(C)cc(C(=S)N3CCOCC3)c2C)ccc1Br | – | 16µM | ? | ? | 8.9µM | 15µM
Cc1ccc(NC(=O)c2c(C)nc3sc(C(=O)Nc4ccc(F)cc4)c(N)c3c2-c2ccc(C)o2)c(C)c1 | – | 18µM | · | · | · | ?
CCOc1ccc(CCN2C(=O)C(=O)N([C@@H](CC(C)C)CN3CCC[C@@H]3CN3C(=O)C(=O)NC[C@@H]3CC(C)C)C[C@@H]2Cc2ccccc2)cc1 | – | ? | · | – | · | ?
COc1cc2oc(=O)ccc2cc1O | · | · | – | · | – | ·
CNc1c(NC(=O)Nc2cccc(Cl)c2)c(=O)oc2ccccc12 | – | · | · | · | · | ·
CCCCn1c(=O)n(CC(=O)Nc2c(CC)cccc2CC)c(=O)c2c1nc(CO)n2CCC | – | – | – | – | 7.08µM | –
Cc1nnc2ccc(NCc3ccc(F)cc3)nn12 | – | · | · | · | · | ·
CNC(=S)NNC(=O)c1ccc(C)cc1 | – | · | · | · | · | ·
COc1cccc(C2NC(=S)NC3=C2CCc2ccccc23)c1 (stereo not drawn) | – | – | 0.28µM | – | – | ?
CN1CCN(C(=O)CCn2cnc3c2c(=O)n(C)c(=O)n3C)CC1 | – | · | · | · | · | ·
CCOc1ccccc1NC(=O)C(=O)c1c[nH]c2c(CC)cccc12 | -36.2 | · | · | · | · | ·
CCC(C)c1nc2c(c(N3CCC3=O)c1-c1ccccc1)CCCC2 (stereo not drawn) | – | ? | · | – | · | 18µM
Cc1ccc(S(=O)(=O)N2CCOCC2)cc1C(=O)N(C)CCOc1ccc(Cl)cc1 | – | 16µM | – | – | – | ?
CC(Sc1nc(-c2ccccc2)c(-c2ccccc2)o1)C(=O)NC1CC1 (stereo not drawn) | – | · | · | · | · | ·
SMILES | LDHA inh | DT40 TDP1 no CPT | VP16 counter | IL-1B inflam inh | RORg inh | DT40 TDP1 CPT
CCCCNC(=S)N/N=C/c1sccc1C | – | 1.46µM | – | – | 1.12µM | 0.92µM
Cc1cc(C(O)c2ncc(-c3ccccc3Cl)[nH]2)ccc1F (stereo not drawn) | – | ? | · | – | · | ?
Nc1c(C(=O)c2ccccc2)sc2snc(SCC(=O)c3ccccc3)c12 | – | ? | 12.6µM | – | 11.2µM | ?
COc1ccc(C(CC(=O)c2ccccc2)C2CCCCC2=O)cc1 (stereo not drawn) | – | – | – | – | – | 16.4µM
CNC(=O)NC(=O)C(C)Sc1ncnc2ccccc12 (stereo not drawn) | – | · | · | · | · | ·
COc1ccc(C(=S)NCS(=O)(=O)c2ccc(C)cc2)cc1 | – | ? | ? | -99.6 | 15.8µM | ?
Cc1noc(-c2ccc(OCc3ccc(F)cc3)cc2O)c1-c1ccc(Br)cc1 | – | · | · | · | · | ·
CCn1c(CN(c2ccccc2)S(C)(=O)=O)nnc1SCC(=O)c1cc(C)n(C2CC2)c1C | – | · | · | · | · | ·
COc1ccc2c(C)cc(SCC(=O)NC(C)c3ccccc3)nc2c1 (stereo not drawn) | – | · | · | · | · | ·
COc1ccc(-c2csc(C(C)(O)c3ccc(F)c(F)c3)n2)cc1OC (stereo not drawn) | – | ? | · | – | · | 18µM
C[C@H](O)[C@@H]1C(=O)N2CCc3ccc(-c4ccccc4)cc3[C@@H]2C[C@@H]1N(C)C(=O)c1ccco1 | – | 15µM | · | – | · | ?
O=C(Nc1nc(-c2ccccn2)cs1)Nc1ccc(F)cc1F | – | 2.9µM | ? | -83 | 3.5µM | 4.6µM
COc1ccc(CN(C)CC(=O)N(C)c2ccccc2C(=O)NCc2ccco2)cc1 | – | · | · | · | · | ·
Nc1nonc1C(=O)NCCNCc1c(OCc2ccccc2F)ccc2ccccc12 | – | 11µM | – | -81 | – | 11µM
COc1ccccc1N(C(=O)c1cncc(Br)c1)c1nc(-c2ccc(C)cc2)cs1 | – | 18µM | – | – | – | 21µM
Cc1cc(C)nc(N2CCCC(C(=O)NCCc3ccc(F)cc3)C2)n1 (stereo not drawn) | – | – | – | – | ? | –
Cc1cc(C)c2nc(SCC(=O)N(C)CCC#N)cc(C)c2c1 | – | · | · | · | · | ·
O=C(Nc1ccccc1F)NC1(C(F)(F)F)Oc2ccccc2O1 | – | · | · | · | · | ·
COc1ccc(-c2csc(NC(C)c3nc4cc(Cl)c(Cl)cc4n3CCOCCO)n2)cc1 (stereo not drawn) | – | 18µM | · | ? | · | ?
COc1ccc(OC)c(-c2c3cc(O)c(=O)cc-3oc3cc(O)c(O)cc23)c1 | – | ? | ? | – | ? | ?
CC(CCc1ccco1)NC(=O)CCc1nnc2ccc(N3CCN(C)CC3)nn12 (stereo not drawn) | – | · | · | · | · | ·
COc1ccc(S(=O)(=O)N2CCOCC2)cc1C(=O)N(C)CCOc1ccc(Cl)cc1 | – | 16µM | · | – | · | ?
c1ccc(OCCN2CCC(c3nc4ccccc4s3)CC2)cc1 | – | · | · | · | · | ·
O=C(CN(CC1CCOC1)C1CC1)NC1CC1 (stereo not drawn) | – | · | · | · | · | ·
CCc1ccc(C(=O)N2CCc3c(sc4ncnc(N)c34)C2)cc1 | – | · | · | · | · | ·
CCOc1ccccc1CNC(=O)c1ccc(N2Cc3ccccc3Oc3ncccc32)s1 | – | 15µM | · | · | · | ?
O=C(Nc1ccc(F)cc1F)Nc1ccc(F)cc1F | – | ? | ? | – | – | –
COc1ccc(/C=N/NC(=O)C2C3CCCCC32C)cc1OC (stereo not drawn) | – | – | – | – | – | –
Nc1nnc(SCC(=O)Nc2cccc(Cl)c2)s1 | – | – | · | – | · | –
CCOc1ccc(CCN2C(=S)N([C@@H](CC(C)C)CN3CCC[C@@H]3CN3C(=S)NC[C@@H]3CC(C)C)C[C@@H]2CC(C)C)cc1 | – | ? | · | – | · | ?

Compound activity from PubChem.
